“And” between values parts separate entries of the source, which are not always exact repeats. Identical values can stand only once. Among all 370,000 compounds or so, about 2,400 (0.65%) were called active.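 Rule for the calls: active = inhibition above the screen-wide mean plus 3 SD (cut at about 13% in these data); inactive = the rest.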 Shown is part of a subset that was picked to be rich in actives. A structure can be active in one record and inactive in another.
System: HIV-1 integrase (with human LEDGF/p75)
Experiment: blockers of LEDGF/p75-dependent integrase strand transfer – biochemical, TR-FRET, high throughput, primary screen (AID 743269);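 note: signal is the Cy5 over europium emission ratio at 671 and 618 nm; 0% = plate median of compound wells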
Conditions: TR-FRET IN-LEDGF/p75 DNA integration, Eu/Cy5; at 3.7 µM; stronger effect = higher value

SMILES | inhibition
CCN(C(=O)COC(=O)CCC(=O)c1cccs1)C1CCCCC1 | 9.09% (inactive)
COC(=O)C[C@@H]1CC[C@@H]2[C@H](COc3ccc(NC(=O)c4cccc(F)c4)cc3C(=O)N2C)O1 | 7.98% (inactive)
Cc1cc2c(c(=O)n1C)C(C(C)C)C(C#N)=C(N)O2 (stereo not given) | 0.88% (inactive)
O=C1C(=O)N(Cc2ccc(-c3ccsc3)cc2)c2ccc(OC(F)(F)F)cc21 | 0.06% (inactive)
COC(=O)c1cc(N2CCNCC2)nc2ccccc12 | -3.62% (inactive)
CCCC[C@H]1C2CC(OC(=O)NCc3ccccc3)C(C2)[C@H]2CCCCN21 (stereo not given in full) | -3.96% (inactive)
CCCCCCN1CCS(=O)(=O)N(Cc2ccc(C(F)(F)F)cc2)C(C(=O)OC)C1 (stereo not given) | -2.95% (inactive)
C/C(=N\NC(=O)c1cccc(N2CCCC2=O)c1)c1ccc(N)cc1 | -2.92% (inactive)
C/C(=N\Nc1ccc(Cl)nn1)c1ccccc1O | -4.19% (inactive)
COc1c(O)cc2oc(-c3ccc(O)c(O)c3)cc(=O)c2c1O | 34.7% (active)
COc1ccc(CSc2nnc(SCC(=O)Nc3ccccc3C(F)(F)F)s2)cc1 | -4.35% (inactive)
Cn1c(-c2ccc(F)cc2)cnc1SCC(=O)NNC(=O)Cc1ccccc1 | -1.96% (inactive)
CCC[C@H]1C(=O)CC[C@@]23CCCN2C(=O)CCC[C@@H]13 | 0.78% (inactive)
CCCn1c(C)cc(/C=C(\C#N)C(=O)OCC(=O)Nc2cc(OC)c(OC)c(OC)c2)c1C | 4.46% (inactive)
O=C(CCN1C(=O)c2ccccc2C1=O)NCCCn1ccnc1 | 1.21% (inactive)
CCc1cc2c(SCC(=O)Nc3ncc(Cl)c(C)c3Cl)ncnc2s1 | 44.2% (active)
O=C(CC1(O)C(=O)N(CN2CCOCC2)c2ccccc21)c1ccccc1 (stereo not given) | 3.55% (inactive)
O=C(CN(C(=O)c1nsc(Cl)c1Cl)c1cccc(F)c1)NC1CCCC1 | -3.15% (inactive)
COC(=O)C1CN(Cc2cn(Cc3ccc(F)cc3)nn2)CCS(=O)(=O)N1Cc1ccc(Cl)cc1 (stereo not given) | 0.07% (inactive)
COC(=O)C1CN(CC(C)C)CCS(=O)(=O)N1Cc1ccc(C)cc1 (stereo not given) | 1.62% (inactive)
CCN(C(=O)[C@@H](C1CC1)[C@@H](O)c1ccc2ccccc2c1)c1ccccc1 | -2.01% (inactive)
O=C(CSc1nc2ccccc2n1Cc1ccccc1)NNC(=S)Nc1ccccc1 | 5.2% (inactive)
CO/N=C(\C(=O)N[C@@H]1C(=O)N2C(C(=O)O)=C(COC(C)=O)CS[C@H]12)c1csc(N)n1 (stereo in doubt) | 14.1% (active) and 6.2% (inactive) and 17.6% (active)
CCOC(=O)N1CCN(C(=O)C[C@H]2C[C@@]3(C(=O)OC)C(=C[C@H](C(C)(C)C)O[C@@H]3C)N(Cc3ccc(Cl)cc3Cl)C2=O)CC1 | -2.55% (inactive)
Cc1ccc(S(=O)(=O)N[C@H](CO)C(C)C)cc1 | 4.45% (inactive)
Cc1nc2c(C(=O)NCc3cccs3)cnn2c(C)c1Cc1ccc(F)cc1 | -1.76% (inactive)
CCOC(=O)[C@]12CCCC=C1N(Cc1ccc(OC)cc1)C(=O)[C@@H]2CC(=O)NCc1cccs1 | 0.74% (inactive)

SMILES | inhibition
CCOC(=O)c1ccn(-c2nc(-c3ccco3)cc(C(F)(F)F)n2)n1 | -1.1% (inactive)
O=C(CSc1nc2sc3c(c2c(=O)n1-c1ccccc1)CCCC3)NN=Cc1ccc(OCc2ccccc2)cc1 | -1.95% (inactive)
COc1ccc(C2Nc3ccccc3C(=O)N2Cc2cccs2)cc1COc1c(C)cccc1C (stereo not given) | -0.72% (inactive)
O=C(CSc1nc2ccccc2s1)NN=Cc1ccc(O)cc1O | -3.78% (inactive)
Cc1ccc(-n2c(SCC(=O)Nc3cccc4ccccc34)nnc2-c2ccco2)cc1 | 1.78% (inactive)
COc1ccc(CNC(=O)C(C)NCc2ccccc2Cl)cc1 (stereo not given) | -0.38% (inactive)
Cc1ccc(C(=O)N/C(=C/c2cccs2)C(=O)N2CCCCC2)cc1 | 33% (active)
Cc1ccccc1NCC(=O)N/N=C\c1ccc([N+](=O)[O-])s1 | 19.6% (active)
Cc1ccc(NC(=S)NNC(=O)CSc2nnc(SCc3ccccc3Cl)s2)cc1 | 3.99% (inactive)
CN(Cc1ccccc1)C(=O)CCNC(=O)Cn1cnc2ccccc2c1=O | -0.32% (inactive)
CC1(C(=O)NCc2ccc3c(c2)OCO3)CCN1CCc1ccccc1 (stereo not given) | 3.29% (inactive)
O=C(Nc1nnc(-c2ccccc2F)s1)c1ccccc1F | 5.09% (inactive)
Cc1ccc(-c2nnc(SCC(=O)Nc3ccc(Oc4ccccc4)cc3)n2Cc2ccco2)cc1 | -1.74% (inactive)
Cc1cc(C(=O)N/N=C/c2ccc(O)c([N+](=O)[O-])c2)c(C)n1-c1ccc(F)cc1 | 18.1% (active)
Cc1ccsc1/C=N/NC(=O)Cc1cc(=O)[nH][nH]1 | -1.18% (inactive)
CC1C(=O)N(Cc2cn(Cc3ccco3)nn2)CCS(=O)(=O)N1Cc1ccc(-c2cccc(CO)c2)cc1 (stereo not given) | 1.97% (inactive)
CCn1c(SCC(C)=O)nc2sc3c(c2c1=O)CCCC3 | 4.15% (inactive)
CN(C(=O)COC(=O)c1cc(-c2ccco2)nc2ccccc12)C1CCS(=O)(=O)C1 (stereo not given) | 30.7% (active)
CCOC(=O)[C@]12CCCC=C1N(CCCOC)C(=O)[C@@H]2CC(=O)N1CCOCC1 | 4.81% (inactive)
CCOC(=O)[C@]12CCCC3=C1N(CCC3)C(=O)[C@@H](CC(=O)NCC13CC4CC(CC(C4)C1)C3)C2 | 0.85% (inactive)
Oc1cc(O)c2c(c1)OC(c1ccc(O)c(O)c1)C(O)C2 (stereo not given) | 17.4% (active)
CC(=O)O[C@H]1CC[C@@]2(C)[C@@H](CC[C@@H]3[C@@H]2CC[C@]2(C)[C@@H](C(C)(C)O)C[C@@H]32)C1 | 0.72% (inactive)
Cc1ccc(NC(=O)Cc2cccc(F)c2)c(S(=O)(=O)N2CCOCC2)c1 | 1.83% (inactive)
CC(=O)c1cc(-c2ccc3ccccc3c2)c(=O)n2c1CCC2 | 0.07% (inactive)
O=C(NCCCc1ccccc1)[C@H](Cc1ccccc1)NC1(C(=O)NCCc2c[nH]c3ccccc23)CCC1 | -0.75% (inactive)
O=C(NNC(=O)c1ccccc1O)c1ccccc1O | 27.2% (active)
CC(CCN1CCC(C(O)(c2ccccc2)c2ccccc2)CC1)Oc1ccc(C(F)(F)F)cc1 (stereo not given) | -3.25% (inactive)

SMILES | inhibition
C[C@@H]1ON(C)[C@H]2C[C@H]3c4[nH]c5cccc(-c6ccc7c(c6)OCO7)c5c4CCN3C[C@@H]12 | 4.41% (inactive)
O=C(Nc1c(-c2ccccc2)nc2c(Br)cc(Br)cn12)c1ccco1 | 1.6% (inactive)
COc1ccc(C(=O)CSc2nnc(-c3cnccn3)n2-c2ccc(C)cc2)cc1 | 0.86% (inactive)
CCOC(=O)c1ccc(NC(=O)CSc2ncccn2)cc1 | 21.2% (active)
C=CCOC/C=C/C#CCN(CC=C)Cc1ccc(OC)cc1OC | 5.5% (inactive)
Nc1[nH]c(/C=C2/CCCCC2n2[nH]c(=O)n(-c3ccccc3)c2=O)c(Cc2ccccc2)[n+]1Cc1ccccc1 (stereo not given) | 3.55% (inactive)
COc1ccc(CN2C(=O)N3Cc4cc(OC)ccc4C3CS2(=O)=O)cc1 (stereo not given) | 0.03% (inactive)
O=C(OCCOc1ccccc1F)c1cc(S(=O)(=O)N2CCOCC2)ccc1F | 13.4% (active)
CC(C)Cn1c(N)c(C(=O)NCc2cccs2)c2nc3ccccc3nc21 | 23.8% (active)
CC(=O)Nc1ccc(OC[C@@H](O)CN2CCC(C(O)(c3ccccc3)c3ccccc3)CC2)cc1 | -1.09% (inactive)
Cc1cc(C)cc(C(=O)NC(=S)Nc2ccc3[nH]c(=O)[nH]c3c2)c1 | 3.15% (inactive)
O=C(COC(=O)Cc1ccc(Br)cc1)Nc1ccc(N2CCOCC2)cc1 | -6.57% (inactive)
Cc1ccc2c(c1)N(CC(=O)N1CCCc3ccccc31)C(=O)C(C)O2 (stereo not given) | 4.28% (inactive)
Cc1ccc(C(=O)N2CCCc3ccccc32)c(Cl)c1 | 38% (active)
O=C(Nc1nc(-c2ccco2)c(-c2ccco2)s1)c1ccco1 | 68.8% (active)
COc1ccccc1C1CC(=O)n2c(nc(-c3ccccc3)c2-c2ccccc2)S1 (stereo not given) | -1.14% (inactive)
c1cncc(CNc2ccnc(-c3ccc4c(c3)OCO4)n2)c1 | 2.55% (inactive)
CCN(CC)C(=O)CC[C@H]1CC[C@]2(CCCN(Cc3ccc(Cl)cc3)C2)O1 | 3.81% (inactive)
COc1ccnc(C(=O)N2CCC(Oc3cccnc3)CC2)c1 | -0.27% (inactive)
COc1ccc(N2CCN(CCNS(=O)(=O)c3ccc(C(C)(C)C)cc3)CC2)cc1 | 1.13% (inactive)
C[C@@H](NC(=O)c1ccccc1OCC(=O)Nc1ccc(I)cc1)C(=O)N(C)Cc1ccccc1 | -0.62% (inactive)
CC(C)CNc1cccc2c1S(=O)(=O)N(Cc1cn(Cc3ccccc3C(F)(F)F)nn1)Cc1ccccc1O2 | -0.84% (inactive)
Cc1cc(=O)n2[nH]c(-c3sccc3-n3c(C)ccc3C)cc2n1 | 55.6% (active)
Cc1ccc(C)c(-c2nnc(NC(=O)CS(=O)(=O)c3ccccc3)o2)c1 | -2.12% (inactive)
COc1ccc(Cn2cc(CN3CCS(=O)(=O)N(Cc4ccc(-c5cccc(Cl)c5)cc4)C(C)C3=O)nn2)cc1 (stereo not given) | 79.8% (active)
Cc1ccccc1C(=O)N1CCC(C(=O)Oc2ccc(C#N)cc2)CC1 | -4.31% (inactive)
